Screens as filed in PubChem BioAssay.
Cruzain inh noDet – qHTS Assay for Promiscuous and Specific Inhibitors of Cruzain (without detergent) | Cruzipain (Trypanosoma cruzi), P25779 | purified cruzain, Z-FR-AMC fluorescence, no detergent | Potency, µM, for the others: max response, negative = inhibition, hits mostly inhibitors | 2.3% of 200,000 active | AID 1476, 2009;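 note: plate controls were enzyme without inhibitor for no effect and buffer without enzyme for full effect; nearly all actives have a fitted effect of over 40% in size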
Target sequence (P25779 123-467 limits assumed): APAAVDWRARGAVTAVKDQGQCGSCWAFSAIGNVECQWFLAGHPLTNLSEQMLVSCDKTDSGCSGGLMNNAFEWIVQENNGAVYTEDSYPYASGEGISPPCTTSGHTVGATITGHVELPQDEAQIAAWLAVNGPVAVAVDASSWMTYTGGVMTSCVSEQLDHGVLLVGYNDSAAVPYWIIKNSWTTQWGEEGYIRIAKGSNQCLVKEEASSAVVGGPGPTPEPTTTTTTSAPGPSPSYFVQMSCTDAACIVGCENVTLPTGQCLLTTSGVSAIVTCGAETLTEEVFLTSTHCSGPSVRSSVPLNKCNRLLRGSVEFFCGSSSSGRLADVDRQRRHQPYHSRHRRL
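Detergent-free condition (0.00005% Triton X-100) in acetate buffer pH 5.5 with DTT. 1.5 nM enzyme and compound were pre-mixed 15 min, then 2 uM Z-FR-AMC substrate added; reaction progress from fluorescence change between first and third reads (60 s).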
Cruzain Triton – qHTS Assay for Promiscuous and Specific Inhibitors of Cruzain (with detergent) | Cruzipain (Trypanosoma cruzi), P25779 | 0.43% of 200,000 active | Potency, µM, inactives show max response, negative = inhibition, usual class: inhibitors | purified cruzain, Z-FR-AMC fluorescence, 0.01% Triton | AID 1478, 2009;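 note: plate controls were neutral wells for no effect and buffer without enzyme for full effect; nearly all actives have a fitted effect of over 40% in size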
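Cysteine protease activity tested under reducing, mildly acidic conditions (100 mM sodium acetate pH 5.5, 5 mM DTT) plus 0.01% Triton X-100. Cruzain 1.5 nM; substrate Z-FR-AMC 2 uM; 15 min compound preincubation at room temperature.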
* = called active by the depositor; ? = inconclusive. Compounds with a hit are over-represented: about 2.4% of the library has one in this group of screens. Calls come from the whole dose curve; as a rule, active = well fitted curve in the direction sought with a large enough effect; inconclusive = small, poorly fitted or top-dose-only effect, or another doubt; inactive = no such curve, though single readings can be large; an effect the other way counts as inactive or inconclusive. Potency is the fitted concentration of half-maximal effect.

SMILES	Cruzain inh noDet	Cruzain Triton
CCCn1c(=O)c(C(=O)NNS(=O)(=O)c2ccc(C)cc2)c(O)c2ccccc21	12.6µM*	-4.2%
O=C(NCCC1=CCCCC1)c1ccc2c(c1)N(Cc1ccc(Cl)cc1)C(=O)c1ccccc1S2=O (configuration not stated)	-45.1%	-3.0%
CC(C)c1ccc(S(=O)(=O)c2nnn3c2nc(NCCc2ccccc2)c2sccc23)cc1	10µM*	0.2%
Cc1ccc(C(=O)NCC(=O)OCC(=O)Nc2ccccc2[N+](=O)[O-])cc1	7.94µM*	11.2µM*
C/C(CC(=O)Nc1cccc(Cl)c1)=N\NC(=O)Cc1ccc(Cl)cc1	0.5%	-7.8%
CCCSc1nc(SCC(=O)NCc2ccccc2)c2c3c(sc2n1)COC(C)(C)C3	-3.6%	9.4%
CCCc1nc(C(C)(C)O)c(C(=O)OCc2oc(=O)oc2C)n1Cc1ccc(-c2ccccc2-c2nn[nH]n2)cc1	?	-0.7%
COc1ccc(-n2nc(C(=O)Nc3ccccn3)c3c4ccccc4n(C)c3c2=O)cc1	-6.6%	-1.3%
Cc1ccc(NC(=O)Cn2c(=O)n(Cc3nc(-c4ccccc4)no3)c(=O)c3cc4c(cc32)OCO4)cc1F	12.6µM*	-3.1%
Brc1cccc(-c2nn(-c3ccccc3)c3c2cnc2cc4c(cc23)OCO4)c1	?	-0.5%
CC1CN(C(=O)CCC(=O)NCc2cccc(Cl)c2)c2ccccc2S1 (configuration not stated)	2.9%	-6.3%
Cc1cc(-c2csc(NC(=O)c3ccc(C#N)cc3)n2)c(C)n1Cc1ccco1	7.94µM*	-3.2%
Cc1ccnc(N/C=C(\C#N)c2nc(-c3cccc(Br)c3)cs2)c1	25.1µM*	?
O=c1oc2ccccc2c2c1C(c1ccc(Cl)cc1)Nc1ccc3ccccc3c1-2 (configuration not stated)	3.98µM*	0.3%
O=C(CC1N=C2c3ccccc3N=C(SCc3ccc(F)cc3)N2C1=O)NC1CCCCC1 (configuration not stated)	-9.9%	-5.7%
CC(C)(C)NC(=O)N1CCC(C(=O)O)CC1	7.8%	-0.9%
Cc1cccc(NC(=S)N/N=C/c2ccc(Cl)c([N+](=O)[O-])c2)c1	31.6µM*	-3.1%
CO[C@@H]1c2cc(F)ccc2/C(=C\CCOC(=O)C/C=C/c2ccccc2)[C@H]1C	6.0%	0.5%
O=C(NCc1cccc(Cl)c1)c1cc2ccc3cccnc3c2[nH]1	-20.0%	-6.0%
CCOc1ccc(C(=O)c2c(N)c(-c3nc(-c4ccc5c(c4)OCO5)cs3)c3ccccn23)cc1	-18.6%	-1.7%
Cc1cccc(N2C(=O)NC(=O)/C(=C\c3cccn3-c3ccc(Cl)cc3)C2=O)c1	-29.1%	-1.9%
COc1ccc(Nc2cc(C(=O)NCc3ccccc3OC)c3ccccc3n2)cc1	10.6%	-10.3%
COc1cccc(/C=C/C(=O)OCC(=O)c2cc(C)n(CC3CCCO3)c2C)c1OC (configuration not stated)	12.7%	-6.2%
CCc1ccc(C2NC(=O)c3[nH]nc(-c4cccc(OC)c4)c32)cc1 (configuration not stated)	-2.9%	-12.0%
CCc1nn(Cc2ccc(Cl)cc2)c(=O)c2cc3cc(C)ccc3n12	12.1%	-1.8%
SMILES	Cruzain inh noDet	Cruzain Triton
O=C1OCCN1C(=O)[C@H]1[C@H](c2ccc(F)cc2)C(c2cccc(Cl)c2)=NN1c1ccccc1	20µM*	-3.9%
Cc1cc(Nc2sc(C(=O)c3ccc(F)cc3)c(N)c2C(=O)Nc2ccc(F)cc2)ccc1Cl	?	-5.9%
CCN1CCc2nc(NC(=O)C(c3ccccc3)c3ccccc3)sc2C1	-7.4%	-0.1%
CCc1nc2ccc(C(=O)NCc3ccc(N(C)C)cc3)cc2nc1CC	-3.1%	-0.8%
Cc1cccc(OCC(=O)Nc2nonc2-c2ccc(Br)cc2)c1C	-1.3%	-2.5%
Cc1ccc(Nc2sc(C(=O)c3ccccc3)c(N)c2S(=O)(=O)c2ccccc2)c(C)c1	10µM*	-4.0%
CCOc1ccc(NC(=O)COc2ccc(S(=O)(=O)NC3CCCCC3)cc2)cc1	-4.2%	-7.2%
COc1ccccc1NC(=S)NC(=O)/C=C/c1ccco1	-29.1%	-21.3%
Cc1c(NC(=O)Nc2cccc(C(F)(F)F)c2)sc2nc3n(c(=O)c12)CCC(C)CC3 (configuration not stated)	-11.7%	0.0%
CCOC(=O)c1ccc(NC(=O)c2ccc3c(c2)NC(=O)c2ccccc2S3)cc1	5.8%	-0.9%
COc1ccc(N(C)C(=O)c2nc(-c3cccc(F)c3)n3c2CCCCC3)c(OC)c1	-4.4%	-0.3%
Cc1cccc(Nc2ncc3c(n2)CC(C)CC3=O)c1 (configuration not stated)	1.9%	-7.2%
Cc1ccc(-c2noc(C3CC(=O)N(c4ccc5c(c4)OCCO5)C3)n2)cc1 (configuration not stated)	-2.2%	-8.5%
COc1cc(NC(=O)C2=C(C)Nc3nnnn3C2c2ccc(SC)cc2)c(OC)cc1Cl (configuration not stated)	?	-12.3%
CCOC(=O)N1CCc2c(sc3c2c(=O)n(Cc2ccccc2)c(=O)n3CC(=O)Nc2ccc(F)cc2)C1	-28.0%	-1.8%
O=[N+]([O-])c1ccc(Nc2ccccc2)cc1	-11.1%	-10.5%
COc1ccc(CNC(=O)CCn2nc(C)c3c(C)n(-c4ccccc4)nc3c2=O)cc1OC	1.6%	-3.6%
Cc1nc(Nc2cccc(C(F)(F)F)c2)nc2c1C(=O)CC(C)C2 (configuration not stated)	15.8µM*	4.7%
CCOCCCNC(=S)NCCNc1nc2ccc(C)cc2cc1C#N	3.8%	-3.3%
CCc1cccc(NC(=O)Cn2nc(-c3ccc(OC)cc3)ccc2=O)c1	-2.1%	-5.9%
COc1ccc(NC(=O)Cn2c3ncccc3c(=O)n2-c2ccc(C)c(C)c2)c(OC)c1	16.9%	0.6%
Cc1ccccc1C(=O)n1nc(-c2ccco2)nc1NCc1cccs1	-13.5%	-5.4%
Cc1ccc(C2c3c(-c4ccccc4O)n[nH]c3C(=O)N2CCc2ccccc2)cc1 (configuration not stated)	?	-11.2%
O=S(=O)(Nc1ccc2c(c1)nc1n2CCN(Cc2ccccc2)C1)c1ccccc1	?	-5.0%
CCCCNC(=O)CC1C(=O)N(Cc2ccccc2)C(C)c2nc3ccccc3n21 (configuration not stated)	12.6µM*	-22.8%
SMILES	Cruzain inh noDet	Cruzain Triton
COc1ccc(N/N=C(/C)c2cnnc(-c3ccccc3)n2)cc1	15.8µM*	-14.7%
Cc1ccc2nc(N3C(=O)C(O)=C(C(=O)c4cc5ccccc5o4)C3c3cccs3)sc2c1 (configuration not stated)	9.2%	15.8µM*
CC(C)Sc1nc2sc3c(c2c(=O)n1-c1ccccc1)CCCC3	3.6%	-3.2%
CN(C)c1ccc(/C=C/C(O)=C2/C(=O)N(C)C3(C)CC2c2ccccc2O3)cc1 (configuration not stated)	20µM*	-9.4%
O=C(Nc1nc(-c2cccc(Br)c2)cs1)Oc1ccccc1	?	0.9%
CC(=O)c1cccc(NC(=O)c2cc(-c3ccc4c(c3)OCCO4)on2)c1	-1.5%	0.2%
CC(C)CCNC(=O)c1cnc2sc(N3CCCCC3)nn2c1=O	-5.9%	-5.0%
COc1ccc(C2(C(=O)Nc3nncs3)CCCC2)cc1	-2.5%	2.1%
Cc1nn2c(N)c(C#N)cnc2c1-c1ccc(Cl)cc1	25.1µM*	5.9%
Cc1cccc2cc(C#N)c(NCCNC(=S)NCCCN3CCOCC3)nc12	-3.2%	-7.9%
